# In PubChem BioAssay AID1508602 (The Scripps Research Institute Molecular Screening Center, 2020):
# Values joined by “and” are separate entries in the source; they are usually repeats but may differ in a detail not shown here. Equal values may be shown once. The whole screen tested about 650,000 compounds, of which about 6,800 (1%) were called active. Cut-off read from the data, not from the text of the source: active = activation above about 4.9%; inactive = the rest. This excerpt belongs to a sample that is enriched for actives. The source holds several records for some structures; these can differ, active in one and inactive in another.
# Biological target: G-protein coupled receptor 151 (Homo sapiens) (UniProt Q8TDV0)
# Test: activators of human GPR151, primary screen, cell-based, PathHunter beta-arrestin, luminescence (AID 1508602);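 note: 0% = median of compound wells and 100% = cells with positive control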
# Conditions: PathHunter beta-arrestin GPR151 cells, at 11.2 µM, stronger effect = higher value
# Chain of G-protein coupled receptor 151 (Homo sapiens) (Q8TDV0 whole entry, looked up): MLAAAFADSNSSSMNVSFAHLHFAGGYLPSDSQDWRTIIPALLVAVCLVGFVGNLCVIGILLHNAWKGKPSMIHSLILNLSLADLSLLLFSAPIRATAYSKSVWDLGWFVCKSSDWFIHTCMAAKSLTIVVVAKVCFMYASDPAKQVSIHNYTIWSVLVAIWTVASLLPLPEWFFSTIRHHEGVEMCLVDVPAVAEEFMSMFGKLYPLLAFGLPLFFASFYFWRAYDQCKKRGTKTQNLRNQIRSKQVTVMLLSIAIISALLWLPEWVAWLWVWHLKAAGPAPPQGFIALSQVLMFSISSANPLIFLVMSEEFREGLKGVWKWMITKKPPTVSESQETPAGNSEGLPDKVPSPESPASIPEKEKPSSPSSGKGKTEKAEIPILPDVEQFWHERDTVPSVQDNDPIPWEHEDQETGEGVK
row,SMILES,activation
1,CC1(C)C(=O)C2(C(=O)Nc3cccc(C(F)(F)F)c3)CCC1C2 (stereo unspecified),-0.111% (inactive)
2,COC(=O)c1cnn2c1NCN(Cc1ccccc1Cl)C2,0.44% (inactive)
3,O=C(Nc1ccncc1NC(=O)c1ccco1)c1ccco1,0.598% (inactive)
4,CC(C)CNC(=O)c1ccccc1NC(=O)c1ccc([N+](=O)[O-])cc1,1.87% (inactive)
5,O=C1CCCC2=C1C(c1ccccc1[N+](=O)[O-])c1c([nH]c(=O)[nH]c1=O)N2 (stereo unspecified),-0.211% (inactive)
6,CCOCCc1nnc(NC(=O)CC(C)(C)C)s1,-0.508% (inactive)
7,CCOC(=O)c1sc(NC(=O)CSc2nnc(-c3ccccc3)o2)c(C#N)c1C,-0.17% (inactive)
8,Cc1cnc(CNC(=O)c2ccc3cncc(-c4cc5ccccc5o4)c3n2)cn1,-1.58% (inactive)
9,Cc1ccc2nc3[nH]c4ccccc4c3nc2c1,-4.57% (inactive)
10,CC1CCCC(NC(=O)C2N(CCN3CCCCC3)C(=O)C3C(C(=O)Nc4cc(Cl)cc(Cl)c4)C4C=CC32O4)C1C (stereo unspecified),-0.312% (inactive)
11,Cc1ccc(C(=O)NCC(=O)OCC(=O)N(C(C)C)C(C)C)cc1C,-0.906% (inactive)
12,O=C(Cc1ccc([N+](=O)[O-])cc1)NCCC1=CCCCC1,0.571% (inactive)
13,COc1ccc(C(=O)C2CCCN(S(=O)(=O)c3cccc(C)c3)C2)c(C)c1 (stereo unspecified),5.47% (active)
14,Cc1ccc2c(CNCc3ccccc3Cl)c(C(=O)O)n(Cc3ccccc3)c2c1,2.57% (inactive)
15,CC1=C(C(=O)Nc2cccc(F)c2)C(c2ccccn2)C2=C(CCCC2=O)N1 (stereo unspecified),4.99% (active)
16,Cc1ccc2cc(C#N)c(SCCO)nc2c1,6.39% (active)
17,CC(=O)NCc1nnc2n1CCN(Cc1ccc(-c3ccccc3)cc1)CC2,-0.371% (inactive)
18,CCC(C)C(=O)NCc1nnc2n1CCN(C(=O)c1sc(C)nc1C)CC2 (stereo unspecified),-0.99% (inactive)
19,CC12c3ccccc3C(c3ccccc31)C1C(=O)N(c3cccc(C(F)(F)F)c3)C(=O)C12 (stereo unspecified),1.26% (inactive)
20,COc1ccc(CNC2CCN(c3cccc(NC(=O)c4cccnc4)c3)CC2)cc1,-0.19% (inactive)
21,CC/C(Cc1ccccc1)=N\NC(=O)c1ccccc1,-1.22% (inactive)
22,O=C(NCCc1ccccc1)c1ccc2c(c1)NC(=O)C(CS(=O)(=O)Cc1cccc(F)c1)N2 (stereo unspecified),-0.907% (inactive)
23,Nc1nc(NC(=O)/C=C/c2ccccc2)nn1-c1ccccc1,0.0795% (inactive)

row,SMILES,activation
1,COc1cccc(NC(=O)CSc2nnc(-c3ccc(NS(C)(=O)=O)cc3)o2)c1,0.627% (inactive)
2,Cc1cccc(Nc2nc(-c3ccc(I)cc3)cs2)c1,-1.86% (inactive)
3,Cc1ccc2c(c1)N(CC(=O)N1CCC(C)CC1)C(=O)c1cccnc1O2,5.35% (active)
4,COc1ccc(-c2cnn3ccc(Nc4ccc(O)cc4)nc23)c(OC)c1,-0.387% (inactive)
5,O=C(/C=C/c1ccccc1)c1ccc(O[C@@H]2O[C@H](CO)[C@@H](O)[C@H](O)[C@H]2O)cc1O,0.684% (inactive)
6,Cc1cc(C)cc(NC(=O)NC2CCN(CC(=O)Nc3cccc(Cl)c3C)CC2)c1,0.14% (inactive)
7,Cn1c(=O)cc(OCC(=O)NCCN2CCOCC2)c2ccccc21,-0.103% (inactive)
8,COc1ccccc1C(=O)N/C(=C/c1ccc2c(c1)OCO2)C(=O)N1CCCCC1,0.0614% (inactive)
9,Cc1cccc(CN[C@H]2C[C@H]3C(=O)N[C@@H](CC(C)C)C(=O)N3C2)c1,1.59% (inactive)
10,CC12c3ccccc3C(c3ccccc31)C1C(=O)N(c3ccc(C(=O)O)cc3)C(=O)C12 (stereo unspecified),-0.384% (inactive)
11,CCCn1c(=N)c(C(=O)NC2CCCCC2)cc2c(=O)n3cccc(C)c3nc21,-0.974% (inactive)
12,O=C(/C=C/c1ccccc1)c1ccccc1O,5.61% (active)
13,Cn1c(SCC(=O)NCc2cccs2)nnc1C1CC1,0.896% (inactive)
14,c1ccc(Nc2nccc(Nc3ccc(N4CCOCC4)cc3)n2)cc1,2.16% (inactive)
15,O=C(Cc1ccccc1)N/N=C/c1ccc([N+](=O)[O-])cc1,-0.27% (inactive)
16,CCc1nnc2n1N(C(C)=O)C(c1ccc3c(c1)CCCC3)=C(C(C)=O)S2,8.6% (active)
17,COc1ccc2ccccc2c1CN1CCc2nnc(C(C)NC(=O)C(C)C)n2CC1 (stereo unspecified),1.9% (inactive)
18,CC(C(=O)O)c1ccc(NC(=O)OC(C)(C)C)cc1 (stereo unspecified),-1.31% (inactive)
19,O=C(NCCCN=C1NS(=O)(=O)c2ccccc21)c1ccc(Cl)c(Cl)c1,-0.637% (inactive)
20,COc1ccc2c(Cl)c(C(=O)Nc3ccc(N(C)C(C)=O)cc3)sc2c1,0.165% (inactive)
21,Cc1ccc(C)c(NC(=O)CN(C)S(=O)(=O)c2ccc3nc(-c4ccccc4)[nH]c3c2)c1,-2.02% (inactive)
22,O=C(O)COc1ccc(N2C(=O)C(=O)/C(=C(\O)c3ccccc3)C2c2ccc(Cl)cc2Cl)cc1 (stereo unspecified),6.19% (active)
23,Cc1nc(=S)[nH]c(C)c1CCC(=O)O,0.381% (inactive)

row,SMILES,activation
1,COc1nc(Nc2ccccc2)nc(-c2c(C)noc2C)n1,5.15% (active)
2,Cc1sc2nc(CN(C(=O)C3CC3)C3CCCC3)[nH]c(=O)c2c1C,0.605% (inactive)
3,COC(=O)c1sc(SC)nc1Nc1ccnc(Nc2ccc(N3CCOCC3)cc2OC)c1,0.519% (inactive)
4,Cc1cc(C)c(/C=C2\C(=O)Nc3ccccc32)[nH]1,-2.18% (inactive) and 5.18% (active)
5,COCCNc1nc2nonc2nc1N(C)Cc1ccc(C)cc1,-1.03% (inactive)
6,COC(=O)c1c(-c2ccccc2)csc1NC(=O)c1ccc(OC)c([N+](=O)[O-])c1,6.64% (active)
7,Cc1nc(NC(=O)C23CCC(C)(C(=O)O2)C3(C)C)sc1C (stereo unspecified),-1.28% (inactive)
8,COc1ccc(CON2C(=O)c3ccccc3C2=O)cc1Cl,-1.06% (inactive)
9,COc1ccc(-c2noc(Nc3ccc(F)cc3)n2)cc1OC,-0.36% (inactive)
10,CCOc1ccc(NC(=O)COc2ccc(C)cc2C)cc1,0.102% (inactive)
11,O=C(CC12CC3CC(CC(C3)C1)C2)Nc1ccc2c(c1)COC2=O,-1.36% (inactive) and 1.16% (inactive)
12,COc1ccc(N2CCN(c3nc(Nc4ccc(C)c(Cl)c4)nc(N4CCCC4)n3)CC2)cc1,-0.777% (inactive)
13,CC1CCCN(C(=O)NCc2noc3ccccc23)C1 (stereo unspecified),-1.14% (inactive)
14,O=C1c2ccccc2C(=O)C1(Nc1ccc(-c2ccccc2)cc1)c1ccccc1,0.902% (inactive)
15,CCOC(=O)c1cc2c(=O)n3ccccc3nc2n(Cc2ccco2)c1=NC(=O)c1ccc(Cl)cc1,-0.357% (inactive)
16,CCOC(=O)Cn1c(CNC(=O)c2ccco2)nc2ccccc21,-1.37% (inactive)
17,CC(C)(C)C1CCC(=NNC(=O)C(=O)NCCc2ccccc2)CC1 (stereo unspecified),6.69% (active)
18,CCOC(=O)c1ccc(-n2c(C)c(C)n3c4c(=O)n(CC)c(=O)n(C)c4nc23)cc1,1.57% (inactive)
19,CCN(CC)c1nc(Nc2ccccc2)nc(N2CCOCC2)n1,-0.263% (inactive)
20,COc1nc(Nc2ccccc2)nc(-c2ccc(C(=O)NC3CC3)cc2)n1,0.979% (inactive)
21,O=C(Nc1cccc(-c2nnc3n2CCCCC3)c1)c1ccc(=O)n(Cc2ccccc2)n1,-1.56% (inactive)
22,CCCOC(=O)COc1ccc2c(C)cc(=O)oc2c1,-0.0136% (inactive)
23,O=C(NNS(=O)(=O)c1ccc([N+](=O)[O-])cc1)Nc1cccc(C(F)(F)F)c1,0.535% (inactive)

row,SMILES,activation
1,Cc1ccc(N(CC(=O)N/N=C/c2ccc(C)c(C)c2C)S(C)(=O)=O)cc1,0.882% (inactive)
2,CC(C)CNC(=O)c1ccc(F)c(S(=O)(=O)N2CCOCC2)c1,1.07% (inactive)
3,COCCNC(=O)c1cc2c(=O)n3ccccc3nc2n(CCc2ccccc2)c1=N,4.99% (active)
4,CCOc1ccc(C(=O)Nc2ccc3c4c(cccc24)CC3)cc1,0.563% (inactive)
5,O=C(CN1C(=O)c2ccccc2C1=O)NC(c1ccccc1)c1ccc(Br)cc1 (stereo unspecified),5.23% (active)
6,CCOc1cc2c(cc1OCC)C(c1ccc3ccccc3c1)NCC2 (stereo unspecified),5.53% (active)
7,COc1cc(Cl)c(CNCc2ccccc2)cc1OC,-1.13% (inactive)
8,CC1CN(c2ncnc3c2c(-c2ccccc2)cn3-c2cccc(C(F)(F)F)c2)CC(C)O1 (stereo unspecified),-1.46% (inactive)
9,O=C(Nc1ccc(Cl)cc1F)c1ccc(SCC(=O)N2CCCCC2)c([N+](=O)[O-])c1,2.3% (inactive)
10,O=C(Nc1cccc(N2CCC(NCc3ccon3)CC2)c1)c1cccnc1,5.91% (active)
11,C/C(=N\Nc1nc2c(c(=O)[nH]c(=O)n2C)n1CC(C)O)c1ccc(O)cc1 (stereo unspecified),-2.73% (inactive)
12,CCOC(=O)C1=CN(C)C=C(C(=O)OCC)C1c1ccc(OC)cc1,5.01% (active)
13,COc1ccccc1C1C(C(=O)Nc2ccc(F)cc2)=C(C)Nc2nc(CCCO)nn21 (stereo unspecified),-0.0995% (inactive)
14,Cc1cc(=O)[nH]c(SCC(=O)Nc2ccc(C(N)=O)cc2)n1,-0.979% (inactive)
15,CN1NC2(CCCCC2)N(c2ccccc2)C1=S,0.403% (inactive)
16,CCOC(=O)Nc1c(C(=O)OC)[nH]c2ccc(C)cc12,-1.5% (inactive)
17,COc1ccc(NC(=O)CCC(=O)N/N=C/c2cc(Cl)ccc2O)cc1,-1.64% (inactive)
18,Cc1ccc(S(=O)(=O)Oc2ccc(/C=C3\SC(N)=NC3=O)cc2)cc1,-0.455% (inactive)
19,CCc1ccc(N2N=C(C)/C(=C/c3ccc(-c4ccc(S(N)(=O)=O)cc4)o3)C2=O)cc1,-0.641% (inactive)
20,CCCN1C(=O)c2ccc(C(=O)Nc3ccc(C(C)=O)cc3)cc2C1=O,6.33% (active)
21,CCN1CCN(c2cc(Nc3cccc(OC)c3)c3c4c(onc24)-c2ccccc2C3=O)CC1,-1.99% (inactive)
22,Cc1ccc(S(=O)(=O)NCc2nc3nc(C)cc(C)n3n2)cc1,10.6% (active)
